Screens from PubChem.
VLA-4 inh: inhibition in a human VLA-4 binding assay | P13612 | VLA-4 expressing cells, ligand binding flow cytometry | inhibition, % (about 7 µM as worked out from the volumes in the protocol) | 330,000 compounds, 0.2% hits | AID 2557; in the data active = inhibition above about 50%
PKA-R2B act: PKA-R2B complex activation | 340,000 compounds, 0.079% hits | AID 504700 | PKA-R2B holoenzyme dissociation, Cy5-IP20 fluorescence polarization; R2B truncated from residue 108, S112A mutant; 0% DMSO only, 100% 113 µM cGMP | activation, % at 11.4 µM;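 active = activation above a cutoff set at the mean over all compounds plus 3 SD, cut at about 18% in these data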;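 also: higher means more holoenzyme dissociation and a rise in polarization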
ATG4B inhibitor: blocks human ATG4B protease cleavage of LC3 substrate; inhibition, % at 8.33 µM; 340,000 compounds, 0.51% hits; Q9Y4P1; ATG4B cleavage of LC3-PLA2, NBD-HPC fluorescence, 1 h; in the data active = inhibition above about 40%
Target sequence (Q9Y4P1 whole entry, looked up): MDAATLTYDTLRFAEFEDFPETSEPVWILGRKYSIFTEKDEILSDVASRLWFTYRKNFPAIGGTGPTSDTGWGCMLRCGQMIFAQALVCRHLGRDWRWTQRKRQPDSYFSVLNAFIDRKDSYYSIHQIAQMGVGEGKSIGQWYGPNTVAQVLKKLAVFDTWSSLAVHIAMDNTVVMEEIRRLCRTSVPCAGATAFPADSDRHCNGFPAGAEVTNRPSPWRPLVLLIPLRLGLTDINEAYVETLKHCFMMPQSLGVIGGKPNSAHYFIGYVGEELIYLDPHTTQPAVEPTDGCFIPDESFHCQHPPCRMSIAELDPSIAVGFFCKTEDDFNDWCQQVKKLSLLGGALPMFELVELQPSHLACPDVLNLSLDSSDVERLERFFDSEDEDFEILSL
NRP1-CendR mod: alters CendR peptide binding to human NRP-1. FAM-RPARPAR peptide binding to NRP-1, fluorescence polarization. 360,000 compounds, 0.85% hits. inhibition, % at 25 µM. O14786;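 active = inhibition or corrected inhibition above about 18%, plus a signal ratio from 0.5 to 1.5, limit read from the data, passing the limit was not always enough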
PKA-R1A act: activators of PKA-R1A complex. 340,000 compounds, 0.083% hits. P00514+P68181. PKA-R1A dissociation, Cy5-IP20 fluorescence polarization; scaled: DMSO 0%, 113 µM cGMP 100%. activation, % at 11.4 µM. AID 504707;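 active = percent activation above the mean of all tested compounds plus 3 SD, cut at about 19% in these data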;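 also: higher means more PKAc released from R1A so a rise in polarization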
An asterisk follows results filed as active; nt = no result shown; ! = repeats disagree. The list is not random: actives were taken first. Their share in the collection is about 1.6%.

SMILES | VLA-4 inh | PKA-R2B act | ATG4B inhibitor | NRP1-CendR mod | PKA-R1A act
COc1ccc(NC(=O)c2ccc(OC)c(S(=O)(=O)N3CCCCC3C)c2)cn1 (stereo not drawn) | 5 | -1 | -14 | 27* | -4
CC1=C(C(=O)OCC2CCCO2)C(c2ccc(O)cc2)NC(=O)N1 (stereo not drawn) | 2 | 5 | 0 | -1 | 3
CC(C)NC(=O)CSc1nnc(-c2ccc3ncccc3c2)n1C | 14 | 2 | 7 | 25* | -10
Cc1ccc(-n2nc3c(N4CCC(C(=O)NCCc5cccs5)CC4)nnc(C)c3c2C)cc1 | 3 | -2 | -8 | -10 | -12
CCC(C)CN1C(=O)CN(S(C)(=O)=O)CC1(C)C(=O)Nc1c(C)cccc1C (stereo not drawn) | nt | nt | nt | 5 | nt
Cn1cc([C@]2(O)C(=O)Nc3c(F)cccc32)c2ccccc21 | nt | nt | nt | 13 | nt
C/C=C(/C)C(=O)O[C@@H]1c2cc(OC)c(OC)c(OC)c2-c2c(cc3c(c2OC)OCO3)C[C@H](C)[C@]1(C)O | 23 | 2 | -11 | 28* | 2
COc1ccc(-c2noc(-c3ccccc3C(=O)N3CCOCC3)n2)cc1 | -7 | 4 | 12 | 26* | 2
CCN(c1ccccc1)S(=O)(=O)c1ccc(C(=O)N(CCCN(C)C)c2nc3cc4c(cc3s2)OCO4)cc1 | 5 | -14 | -2 | 22* | -9
CSc1nsc(/C=C/Nc2ccc(O)cc2C)c1C#N | -18 | -9 | 8 | -153 | -6
COc1ccc(CCNC(=O)c2ccc(=O)[nH]c2)cc1OC | 22 | -4 | 3 | 0 | 0
CCOc1ccc(C(=O)NCc2cccnc2)cc1[N+](=O)[O-] | 4 | 12 | -5 | 22* | -7
COC(=O)c1c[nH]n2c(=O)c(C(C)C)c(C)nc12 | 2 | -12 | 2 | -2 | -2
Cc1nc(S/C(=C/c2ccc(-c3ccc(Cl)cc3)o2)C(=O)O)n[nH]1 | 0 | -1 | 0 | 36* | -8
COc1cc2c(cc1OC)C(c1ccccc1[N+](=O)[O-])=NCC2 | nt | nt | nt | 9 | nt
COc1ccc2cc(C(=O)/C=C/c3cc(OC)c(OC)c(OC)c3)ccc2c1 | -5 | -4 | -17 | 27* | 4
Fc1ccc(NC(=S)Nc2cccc3ccccc23)cc1 | 10 | 0 | -4 | 28* | -8
COc1ccc(/C=C/C(=O)NCC(=O)N/N=C/c2ccc(OC)cc2)cc1 | 4 | -13 | -11 | 20* | -5
CCOC(=O)C(NC(C)=O)C(=O)Nc1ccc(C(C)C)cc1 (stereo not drawn) | -18 | 1 | 0 | 26* | 0
CC(C)C[C@@H](CN1CCC[C@H]1CN1C(=O)C(=O)NC[C@@H]1Cc1ccccc1)N1C[C@H](Cc2ccc(O)cc2)N(CC2CCCCCC2)C(=O)C1=O | nt | nt | nt | -14 | nt
Cc1ncc(S(=O)(=O)c2ccccc2)c(-c2ccccc2)n1 | 7 | 3 | 1 | 8 | -11
NS(=O)(=O)c1ccc(CCNC(=O)c2cc(-c3ccccc3)nc3ccccc23)cc1 | 5 | -2 | -16 | 30* | -13
CC1CCCCN1C(=O)COC(=O)C1CCN(S(=O)(=O)c2c(Cl)cccc2Cl)CC1 (stereo not drawn) | 8 | -7 | -1 | 3 | 0
O=C(CN(C(=O)c1csnn1)c1ccc(F)c(Cl)c1)NCc1ccc2c(c1)OCO2 | -8 | -9 | -3 | 8 | -6
Cc1ccccc1C(=O)N1CCN(CCNC(=O)C(=O)Nc2ccc(Br)cc2)CC1 | 12 | 0 | -4 | 1 | 13
SMILES | VLA-4 inh | PKA-R2B act | ATG4B inhibitor | NRP1-CendR mod | PKA-R1A act
Cc1ccc(C2(C)NC(=O)N(CC(=O)N(C)CC(=O)Nc3cccc(F)c3)C2=O)cc1 (stereo not drawn) | 9 | 3 | 6 | 6 | 3
Cc1cccc(N2CCN(S(=O)(=O)c3ccc(Cl)nc3)CC2C)c1 (stereo not drawn) | -4 | 9 | -9 | 27* | -4
COc1ccc(/C=N/N=C2/CC(C)(C)Cc3n[nH]c(=O)cc32)cc1 | 1 | 4 | 0 | 50* | 0
Cc1occc1C(=O)N1N=C(C2CC2)CC1(O)C(F)(F)F (stereo not drawn) | 8 | -1 | 7 | 34* | 6
O=C(CSc1nnc(CNC(=O)C23CC4CC(CC(C4)C2)C3)n1-c1ccccc1)Nc1ccc(F)cc1 | 15 | -9 | -6 | 27* | -6
O=C(NC(=S)N1CCCC(C(F)(F)F)C1)c1ccc(F)cc1 (stereo not drawn) | -5 | -3 | -13 | 3 | 10
C=CCOc1ccc(CNc2nccs2)cc1OC | -7 | 4 | 17 | -7 | 1
